Screens as filed in PubChem BioAssay.
Lassa entry inh: blocks Lassa virus binding to or entry into cells | Potency, µM (highest dose often 37.9 µM), usual class: inhibitors | Lassa virus pseudotype entry inhibition, cell reporter | actives 1.2% (n = 300,000); calls by dose curve; tested in HEK293 cells; also: nearly all actives have a fitted effect of over 50% in size
Shiga toxin inh: Shiga toxin inhibition | Vero cells, Shiga toxin protein synthesis inhibition reporter | inhibition, % at 38.7 µM | actives 9.2% (n = 290,000); in the data active = inhibition mostly above about 28%, no sharp cut-off; inactive = mostly below about 43%
HCV inhibitor: inhibitors of hepatitis C virus infection. Huh7.5.1 HCVcc-Cre infection, luciferase reporter, 44 h. actives 3.4% (n = 340,000). Potency, µM (series often up to 41.8 µM), hits mostly inhibitors; active = well fitted inhibition curve with a large enough effect; inconclusive = small, poorly fitted or top-dose-only effect, or another doubt; inactive = no such curve, though single readings can be large or run the other way
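Luciferase read-out (15 sec integration) after a 15 min room-temperature substrate step quantifies HCVcc-Cre infection. Cells, 1,000 per well, had compound added 4 h post-plating, then virus at ~0.5 moi, and were cultured 44 h.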
MARV entry inh: Marburg virus entry inhibition; Marburg virus pseudotyped entry inhibition, cell reporter; Potency, µM (series often up to 37.8 µM), actives largely listed as inhibitors; actives 1.8% (n = 300,000); calls by dose curve; tested in HEK293 cells
FMDV antiviral: foot and mouth disease virus antiviral activity; Potency, µM (series often up to 57.9 µM), most hits filed as inhibitors; FMDV antiviral cell-based qHTS; actives 1.2% (n = 410,000); AID 1159524; calls by dose curve; tested in HEK293T cells; also: read-out not given here; nearly all actives have a fitted effect of over 45% in size
Cycloheximide cs: affects cycloheximide protein synthesis inhibition readout, counter-screen. cell reporter, cycloheximide protein synthesis inhibition counterscreen. max response, %. actives 12% (n = 300,000). AID 2314; in the data active = max response mostly above about 13%, no sharp cut-off; inactive = mostly below about 14%; also: read at 38.3 µM for the half of the compounds with a filed dose
Hits are given with their value; . = inactive; ? = inconclusive; / = no result given; + = active, no number. Only some compounds are listed: those with a hit (about 13% of all), similar ones and a draw of the others.

SMILES | Lassa entry inh | Shiga toxin inh | HCV inhibitor | MARV entry inh | FMDV antiviral | Cycloheximide cs
O=C(NC(=S)Nc1ccccn1)c1ccco1 | ? | 57.8 | . | ? | . | 46.6
Cc1cc(C)c(OCC(=O)NCC2COc3ccccc3O2)c(C)c1 (stereo not given) | . | / | . | 3.5µM | . | /
CCc1nnc(NS(=O)(=O)c2ccc(NC(=S)NC(=O)c3ccc(OC)c(OC)c3)cc2)s1 | . | . | . | . | . | .
O=C(NNC(=O)C1CC1)Nc1ccc(Cl)cc1 | / | . | . | / | . | .
Cc1cc(C(=O)N/N=C/c2ccc([N+](=O)[O-])cc2)c(C)o1 | . | . | . | . | . | .
Cc1cc(NC(=O)CSc2nc(N)c(NC(=O)c3ccccc3F)c(=O)[nH]2)no1 | ? | . | . | . | . | .
C=CCSc1nnc2c(n1)[nH]c1c(C)cccc12 | . | 60 | 7.9µM | ? | / | 40
Nc1nc(NC(=O)c2ccccc2)nn1-c1ccccc1 | . | 36 | . | ? | . | 13
Cc1cc(NC(=O)c2nn(C)c(C)c2Br)no1 | / | 80.9 | . | / | . | 44.7
CCOC(=O)NCc1ccc2c(c1)cc(C)n2C | . | . | . | . | . | 15.0
CCOC(=O)c1c(CSc2ccccc2)n(C)c2cc(Br)c(O)c(CN(C)C)c12 | ? | . | ? | ? | . | .
CCCCSC(=O)Nc1ccccc1 | . | 85.1 | . | . | . | 31.5
O=[N+]([O-])c1ccc(NCCNc2ccc(Cl)nn2)cc1 | ? | . | ? | . | . | .
CCN(c1cccc(C)c1)S(=O)(=O)c1ccc2c(c1)CCN2C(C)=O | ? | . | 11µM | ? | ? | .
CCCCOc1ccc(C(=O)N2CCCC2)cc1 | ? | 102.7 | . | ? | . | 36.0
CCOc1ccc(N(CC(=O)Nc2cccnc2)S(C)(=O)=O)cc1 | . | . | . | . | . | .
Nc1ccc(C(=O)Oc2ccc([N+](=O)[O-])cc2)cc1 | / | 105 | . | / | . | 51
Cc1cccc(-c2noc(-c3ccccc3C(=O)NCc3ccco3)n2)c1 | . | . | . | . | . | 75
COc1cc(OC)cc(C(=O)N[C@H](C(=O)OCc2cc(=O)oc3cc(C)ccc23)C(C)C)c1 | . | . | ? | ? | . | .
N#C/C(=C/c1ccc(-c2ccc(S(N)(=O)=O)cc2)o1)c1nc2ccccc2s1 | ? | . | 4.47µM | ? | . | .
COCCNC(=O)CSc1nc2ccccc2nc1Cc1ccc(C)cc1 | . | / | / | / | . | /
Cc1ccc2nc3c(cc(C(N)=S)c(=N)n3CCCOC(C)C)c(=O)n2c1 | . | . | 25µM | . | . | .
Oc1ccc2c(c1)c1ccccc1c1ncccc21 | . | / | 11.2µM | . | . | /
COc1cc(/C=C/C(=O)O)cc(S(=O)(=O)Nc2cc(S(=O)(=O)N3CCCCC3)ccc2Cl)c1OC | / | / | / | / | . | /
CC(C)c1ccc(Nc2nccc(-c3cnn4ncccc34)n2)cc1 | 11µM | / | / | / | / | /
SMILES | Lassa entry inh | Shiga toxin inh | HCV inhibitor | MARV entry inh | FMDV antiviral | Cycloheximide cs
Cc1c(C(=O)Nc2ccc(S(=O)(=O)N(C)C3CCN(C)CC3)cc2)oc2ccccc12 | ? | / | 6.3µM | . | . | /
Cc1ccc(S(=O)(=O)NCC(=O)N/N=C/c2ccccc2O)cc1 | 7.3µM | . | . | ? | . | .
Cc1cccc(NC(=O)c2cc3c(s2)-c2c(C)cccc2OC3)n1 | / | . | ? | / | . | 10.5
NNC(=O)c1ccc(Cn2cc(Cl)cn2)cc1 | . | . | . | . | . | .
CCOC(=O)c1cn(CC)c2cc3c(cc2c1=O)OCO3 | / | / | . | / | . | /
CCOc1cccc(CC(=O)N2CCc3c([nH]c4ccccc34)C2c2ccc(SC)cc2)c1OCC (stereo not given) | ? | / | / | ? | . | /
O=C(CCC(=O)c1cccs1)Nc1nnc(C2CC2)s1 | . | . | . | . | . | 17.0
O=C(CN(CCO)c1ccccc1)Nc1cccc(S(=O)(=O)N2CCCC2)c1 | . | . | . | ? | . | .
CC(=O)c1cccc(NC(=O)Cn2cnc(S(=O)(=O)N3CCOCC3)c2)c1 | . | . | . | ? | . | .
Cc1ccc(OCc2cc(C(=O)NCc3cnn(-c4cccc(F)c4)c3)no2)cn1 | / | . | ? | / | . | .
COCC(=O)Nc1ccc2c(c1)OCC(=O)N2Cc1ccc(C)cc1 | / | . | . | / | . | 12.0
Cc1noc(C)c1NC(=O)N(C)C[C@@H]1Oc2c(NC(=O)c3ccncc3)cccc2C(=O)N([C@H](C)CO)C[C@@H]1C | / | / | . | / | . | /
COC(=O)c1ccccc1N/C=C1\CCc2c(c(C)nn2-c2ccccn2)C1=O | . | . | . | ? | . | .
Cc1[nH]c2ccccc2c1/C=N/Nc1ccccn1 | / | . | / | / | / | .
O=C(NCc1ccccn1)c1cc(-c2ccc(Cl)cc2)oc1C(F)(F)F | / | . | ? | / | . | .
CC(=O)Nc1ccc(N2CCCC2)cc1 | . | . | . | . | . | .
CC1CCN(C(=O)COC(=O)c2cccc(NS(=O)(=O)c3ccccc3)c2)CC1 | . | / | . | . | . | /
O=C(Nc1ccccc1)c1csc(-c2ccccc2)n1 | . | 42.8 | . | ? | . | 26.1
COc1ccc(-c2sc3cc4c(cc3c2C#CCO)OCO4)cc1 | / | / | 11µM | / | . | /
COc1ccc(OC)c(-c2csc(NC(=O)CSc3ccc(Br)cc3)n2)c1 | 7.9µM | . | ? | . | . | .
COc1ccc(Cl)cc1CNCCCSc1ncccn1 | ? | . | . | . | . | .
CCOc1ccc(N(CC(=O)NCCSc2ccccn2)S(C)(=O)=O)cc1 | . | . | . | . | . | .
COc1cccc(C2=Cc3ccc(F)cc3C(CC(C)=O)N2c2ccc(-c3cncnc3)cc2)c1 (stereo not given) | / | / | / | / | . | /
COc1ccc(-c2csc(NC(=O)CCNC(=O)c3ccco3)n2)cc1OC | / | / | ? | / | . | /
Cn1ncc(Br)c1C(=O)N/N=C/c1cccc(OC2CSC2)c1 | . | 26.5 | . | . | . | .
SMILES | Lassa entry inh | Shiga toxin inh | HCV inhibitor | MARV entry inh | FMDV antiviral | Cycloheximide cs
CCCC/C(O)=C1\C(=O)CCCC1=NCCc1c(C)[nH]c2ccc(OC)cc12 | ? | . | . | 8.91µM | . | .
Cc1ccsc1/C=C1/SC(=O)N(CC(=O)N2CCOCC2)C1=O | . | . | . | ? | . | 25
Cc1[nH]n(-c2ccc([N+](=O)[O-])cc2)c(=O)c1C=NCC1CCCO1 (stereo not given) | . | . | . | . | . | .
Cn1c(CN2CCOCC2)nc2cc(NC(=O)c3ccc(F)cc3)ccc21 | . | 54 | ? | . | / | 17
c1ccc2sc(N3CN(CCN4CCOCC4)CN(c4nc5ccccc5s4)C3)nc2c1 | ? | . | . | . | . | .
O=C(O)c1ccc(NC(=O)c2ccc(COc3ccccc3)o2)cc1 | / | . | . | / | . | .
Cc1csc(SCC(=O)NC(C)c2ccc(F)cc2)n1 (stereo not given) | . | . | . | . | . | .
Cc1ccc(CNC(=O)C(=O)NCC2OCCN2S(=O)(=O)c2ccc(Br)cc2)cc1 (stereo not given) | 7.9µM | . | / | ? | ? | .
CC1CC(Nc2ccccc2N)=CC(=O)O1 (stereo not given) | . | 48 | . | . | . | 28
CCc1ccccc1NC(=O)c1cccc(NC(=O)/C=C/c2ccco2)c1 | . | 105.1 | ? | . | . | 68.7
CN(C(=O)c1ccccc1OCc1ccc(F)cc1)c1c(N)n(Cc2ccccc2)c(=O)[nH]c1=O | . | / | . | . | . | /
